# Laboratory results: PubChem BioAssay (EPA / NIEHS)
# Several values for one entry are separate records, joined by “and”; a condition that tells them apart may be missing. Equal entries are not always repeated. Records with an inconclusive call do not appear. More than one record can exist for a structure, and the calls need not agree. Activity calls are given as the source filed them. How the source made its calls: active means hit-call score of the fitted dose curve at least 0.9, where 1 is the maximum; inconclusive means response in the unintended direction; inactive means score below 0.9.
# Experiments:
# [1] = molecular target: Norway rat Vesicular Monoamine Transporter (VMAT2), neurotransmitter transporter, Slc18a2 (gene 25549) (UniProt Q01827); experiment: NVS_TR_rVMAT2: NovaScreen (NVS) Transporter Assay for Norway rat Vesicular Monoamine Transporter (VMAT2), neurotransmitter transporter (AID 2283376);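 further: actives lower the bound radioligand signal below the DMSO level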
# Procedure, shortened: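 Radioligand displacement binding on rat forebrain tissue preparation, filter-based scintillation read-out 1 hour after dosing. Primary screen in duplicate at 25 uM, then concentration series for actives; loss of signal versus DMSO.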
# [2] = molecular target: bovine Estrogen Receptor (ER), ESR1 (gene 407238) (UniProt P49884); experiment: NVS_NR_bER: NovaScreen (NVS) Nuclear Receptor Binding Assay for bovine Estrogen Receptor (ER) (AID 2283345);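 further: actives lower the bound radioligand count which means they displace the ER ligand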
# Procedure, shortened: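 Displacement of a radioligand from estrogen receptor in bovine uterine membrane preparations; scintillation signal taken at 18 hours, DMSO as baseline. Single-concentration duplicates (25 uM) preceded concentration-response follow-up of actives.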
# [3] = molecular target: mouse Estrogen Receptor alpha (Era), Esr1 (gene 13982) (UniProt P19785); experiment: NVS_NR_mERa: NovaScreen (NVS) Nuclear Receptor Binding Assay for mouse Estrogen Receptor alpha (Era) (AID 2283378);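 further: hit means loss of bound radioligand signal relative to DMSO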
# Procedure, shortened: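 Extracted mouse Era incubated with tritiated or iodinated radioligand plus test chemical, 18 h. Bound fraction separated on filters, counted by scintillation. DMSO = negative control/baseline; duplicate single-point at 25 uM, then concentration-response follow-up.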
# [4] = TOX21_p53_BLA_p3_viability: Viability Assessment in the Tox21 HCT-116 p53 Agonism Beta-lactamase Assay, Phase 3 (AID 2283593);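 further: cells exposed to compound for 16 h before reading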
# Procedure, shortened: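 HCT116 cells, 4000/well, dosed 5 h after plating by pin transfer (217-fold dilution from DMSO stock) and incubated 16 h at 37C, 5% CO2. Viability read as ATP luminescence with CellTiter-Glo after 30 min at room temperature.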
# [5] = molecular target: Cellular tumor antigen p53 (Homo sapiens) (UniProt P04637); experiment: TOX21_p53_BLA_p3_ratio: Tox21 HCT-116 p53 Agonism Beta-lactamase Assay, Ratio, Phase 3 (AID 2283596)
# Procedure, shortened: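 HCT116 p53-bla cells (4000/well) given compound in DMSO (217-fold dilution) after 5 h, incubated 16 h at 37C. CCF4-AM substrate 2 h at room temperature; 460/530 nm emission ratio, gain fitted against DMSO.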
# [6] = molecular target: Cellular tumor antigen p53 (Homo sapiens) (UniProt P04637); experiment: TOX21_p53_BLA_p5_ratio: Tox21 HCT-116 p53 Agonism Beta-lactamase Assay, Ratio, Phase 5 (AID 2283599)
# Procedure, shortened: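 HCT-116 p53-bla cells (4000/well) plated 5 h, dosed with compound (217-fold DMSO dilution) for 16 h at 37 C; CCF4-AM substrate 2 h at room temperature. Activity is the 460/530 nm emission ratio (405 nm excitation), fitted in gain-of-signal direction versus DMSO.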
# [7] = TOX21_p53_BLA_p5_viability: Viability Assessment in the Tox21 HCT-116 p53 Agonism Beta-lactamase Assay, Phase 5 (AID 2283600)
# Procedure, shortened: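 4000 cells/well; 5 h pre-incubation; DMSO compounds pin-transferred, 217-fold dilution; 16 h, 37C/5% CO2; CCF4-AM 2 h RT; CellTiter-Glo 30 min RT; luminescence.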
# [8] = molecular target: Cellular tumor antigen p53 (Homo sapiens) (UniProt P04637); experiment: TOX21_p53_BLA_p4_ratio: Tox21 HCT-116 p53 Agonism Beta-lactamase Assay, Ratio, Phase 4 (AID 2283601)
# Procedure, shortened: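 HCT-116 p53 beta-lactamase reporter cells (4000/well) preincubated 5 h, then compound (217-fold dilution of DMSO stock) for 16 h at 37C. CCF4-AM substrate added 2 h at room temperature; 460/530 nm emission ratio fitted upward versus DMSO.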
# [9] = ACEA_ER_AUC_viability: ACEA Biosciences xCELLigence Real-Time Cell Analysis on Estrogen Receptor Agonism for Viability (AID 2283782);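 further: continuous compound exposure with impedance area under curve over 80 h; hit means loss of impedance signal meaning reduced cell growth or viability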
# Procedure, shortened: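 T47D cells preconditioned in phenol red-free RPMI with charcoal-stripped FBS, then dosed with 8-point 1:4 series from 100 uM (up to 0.5% DMSO). Impedance monitored up to ~80 h; area-under-curve loss versus DMSO taken as viability.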
# [10] = TOX21_p53_BLA_p2_viability: Viability Assessment in the Tox21 HCT-116 p53 Agonism Beta-lactamase Assay, Phase 2 (AID 2283591);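 further: compound exposure lasted 16 h at 37 °C; actives lower the ATP signal meaning cytotoxicity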
# Procedure, shortened: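 HCT116 p53-bla cells, 4000/well, dosed after 5 h plating (217-fold dilution of DMSO stocks) and incubated 16 h at 37C. Viability taken as cellular ATP by CellTiter-Glo luminescence after 30 min RT; signal loss marks cytotoxicity.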
# [11] = molecular target: Cellular tumor antigen p53 (Homo sapiens) (UniProt P04637); experiment: TOX21_p53_BLA_p2_ratio: Tox21 HCT-116 p53 Agonism Beta-lactamase Assay, Ratio, Phase 2 (AID 2283592)
# Procedure, shortened: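 HCT116 p53-bla; 4000 cells/well; 5 h pre-incubation; cpd in DMSO, 217-fold dilution; 16 h 37C/5% CO2; CCF4-AM 2 h RT; Ex 405, Em 460/530 ratio; DMSO = baseline; positive fitting direction.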
# [12] = TOX21_p53_BLA_p4_viability: Viability Assessment in the Tox21 HCT-116 p53 Agonism Beta-lactamase Assay, Phase 4 (AID 2283597);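 further: hits lower the luminescence signal meaning cytotoxicity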
# Procedure, shortened: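 Cells plated, 5 h pre-incubation; DMSO compounds pinned (217-fold dilution); 16 h, 37C/5% CO2; CCF4-AM 2 h RT; CellTiter-Glo 30 min RT; luminescence read.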
# PGR (gene 5241) = PGR (gene 5241) (UniProt P06401); experiment: TOX21_PR_BLA_Followup_Antagonist_ratio: Tox21 HEK293 Progesterone Receptor (PR) Antagonism Beta-lactamase Follow-Up Assay, Ratio (AID 2283934)
# Procedure, shortened: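 PR-UAS-bla HEK293T cells in medium with 2% charcoal-stripped FBS were treated with compounds plus 1 nM (final) promegestone (R5020) for 16 hr at 37C. LiveBLAzer B/G FRET substrate was then added for 2 h at room temperature; signal is cleaved/uncleaved substrate ratio versus DMSO.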
# [13] = TOX21_PR_BLA_Followup_Agonist_viability: Viability Assessment in the Tox21 HEK293 Progesterone Receptor (PR) Agonism Beta-lactamase Follow-Up Assay (AID 2283935);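 further: signal loss means lower viability so actives are cytotoxic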
# Procedure, shortened: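 PR-UAS-bla HEK293T cells in 2% charcoal-stripped FBS medium, compound added after 6 hr plating, 16 hr at 37C/5% CO2. After bla FRET read, CellTiter-Glo added; luminescence read after 30 min at room temperature; signal loss marks cytotoxicity.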
# [14] = TOX21_PR_LUC_Followup_Antagonist_viability: Viability Assessment in the Tox21 HEK293 Progesterone Receptor (PR) Antagonism Luciferase Follow-Up Assay (AID 2283940)
# Procedure, shortened: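 HEK293-PR-A-luc cells, precultured 5 days in assay medium with 10% charcoal-stripped FBS, were seeded at 3,000 cells/well, treated with compounds in DMSO for 16 h at 37C, and viability was read as cellular ATP by CellTiter-Glo luminescence.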
# [15] = TOX21_PR_LUC_Followup_Agonist_viability: Viability Assessment in the Tox21 HEK293 Progesterone Receptor (PR) Agonism Luciferase Follow-Up Assay (AID 2283941);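 further: loss of signal means cytotoxicity so actives lower viability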
# Procedure, shortened: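 HEK293-PR-A-luc cells, pre-cultured 5 days in 10% charcoal-stripped FBS, were seeded at 3,000 cells/well, rested 5 h at 37C, then given compound in DMSO for 16 h at 37C. Cellular ATP was read by CellTiter-Glo luminescence; signal loss indicates cytotoxicity.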
# Cellular tumor antigen p53 (Homo sapiens), sequence (P04637 whole entry, looked up): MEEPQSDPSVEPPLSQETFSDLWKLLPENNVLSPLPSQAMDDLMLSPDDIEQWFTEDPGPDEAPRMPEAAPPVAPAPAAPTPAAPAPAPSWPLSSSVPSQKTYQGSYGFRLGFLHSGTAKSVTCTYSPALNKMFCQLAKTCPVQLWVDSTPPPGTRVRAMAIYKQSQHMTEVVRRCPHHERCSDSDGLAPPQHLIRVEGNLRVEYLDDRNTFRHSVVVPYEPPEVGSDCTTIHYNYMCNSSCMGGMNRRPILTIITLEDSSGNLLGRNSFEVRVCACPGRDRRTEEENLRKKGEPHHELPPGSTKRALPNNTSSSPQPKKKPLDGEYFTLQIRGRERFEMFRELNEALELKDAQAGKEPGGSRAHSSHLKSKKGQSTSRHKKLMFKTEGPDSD
# bovine Estrogen Receptor (ER), ESR1 (gene 407238), sequence (P49884 whole entry, looked up): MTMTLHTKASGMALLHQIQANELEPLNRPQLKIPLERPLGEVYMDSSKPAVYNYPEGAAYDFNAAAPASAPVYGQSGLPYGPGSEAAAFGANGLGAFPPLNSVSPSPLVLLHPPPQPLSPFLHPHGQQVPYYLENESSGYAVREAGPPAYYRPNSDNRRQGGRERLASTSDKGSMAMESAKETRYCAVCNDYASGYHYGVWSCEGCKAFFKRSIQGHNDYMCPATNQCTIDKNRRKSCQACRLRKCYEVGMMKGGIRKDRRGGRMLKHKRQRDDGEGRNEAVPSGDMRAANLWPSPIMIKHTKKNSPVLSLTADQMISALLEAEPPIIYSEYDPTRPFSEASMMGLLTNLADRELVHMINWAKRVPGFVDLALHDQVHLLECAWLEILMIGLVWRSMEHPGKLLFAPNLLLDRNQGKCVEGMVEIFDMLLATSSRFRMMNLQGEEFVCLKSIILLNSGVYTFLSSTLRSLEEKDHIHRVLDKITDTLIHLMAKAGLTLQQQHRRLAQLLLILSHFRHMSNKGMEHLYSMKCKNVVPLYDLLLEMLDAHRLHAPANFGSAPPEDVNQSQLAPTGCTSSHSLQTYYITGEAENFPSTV
# Norway rat Vesicular Monoamine Transporter (VMAT2), neurotransmitter transporter, Slc18a2 (gene 25549), sequence (Q01827 whole entry, looked up): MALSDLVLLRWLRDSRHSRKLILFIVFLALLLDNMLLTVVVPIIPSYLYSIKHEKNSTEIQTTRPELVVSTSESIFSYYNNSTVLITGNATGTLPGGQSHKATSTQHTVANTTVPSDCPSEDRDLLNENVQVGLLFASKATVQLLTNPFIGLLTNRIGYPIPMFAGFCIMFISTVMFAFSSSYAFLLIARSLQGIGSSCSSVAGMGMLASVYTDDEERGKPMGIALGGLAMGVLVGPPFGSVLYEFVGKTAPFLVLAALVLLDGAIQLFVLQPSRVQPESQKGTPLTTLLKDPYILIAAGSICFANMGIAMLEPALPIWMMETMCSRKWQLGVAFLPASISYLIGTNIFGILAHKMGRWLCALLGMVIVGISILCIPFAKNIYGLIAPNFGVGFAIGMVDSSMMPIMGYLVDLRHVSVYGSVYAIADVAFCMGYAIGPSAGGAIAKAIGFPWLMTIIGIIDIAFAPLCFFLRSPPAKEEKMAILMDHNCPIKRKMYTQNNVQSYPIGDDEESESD
# mouse Estrogen Receptor alpha (Era), Esr1 (gene 13982), sequence (P19785 whole entry, looked up): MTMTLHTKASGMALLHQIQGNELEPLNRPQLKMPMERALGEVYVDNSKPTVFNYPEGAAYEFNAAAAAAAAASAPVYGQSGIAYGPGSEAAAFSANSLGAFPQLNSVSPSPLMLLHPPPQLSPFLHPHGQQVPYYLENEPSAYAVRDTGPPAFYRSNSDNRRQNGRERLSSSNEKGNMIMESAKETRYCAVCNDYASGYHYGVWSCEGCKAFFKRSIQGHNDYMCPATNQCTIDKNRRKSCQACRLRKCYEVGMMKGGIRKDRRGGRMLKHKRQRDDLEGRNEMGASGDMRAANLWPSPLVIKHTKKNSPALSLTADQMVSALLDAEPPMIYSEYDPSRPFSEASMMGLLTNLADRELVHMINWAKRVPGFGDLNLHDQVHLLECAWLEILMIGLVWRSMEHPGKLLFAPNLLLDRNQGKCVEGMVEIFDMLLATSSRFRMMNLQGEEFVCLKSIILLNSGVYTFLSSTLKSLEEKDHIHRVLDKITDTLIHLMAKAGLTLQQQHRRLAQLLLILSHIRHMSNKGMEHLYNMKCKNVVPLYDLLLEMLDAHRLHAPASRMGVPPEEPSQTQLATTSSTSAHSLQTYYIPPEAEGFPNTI
# PGR (gene 5241), sequence (P06401 whole entry, looked up): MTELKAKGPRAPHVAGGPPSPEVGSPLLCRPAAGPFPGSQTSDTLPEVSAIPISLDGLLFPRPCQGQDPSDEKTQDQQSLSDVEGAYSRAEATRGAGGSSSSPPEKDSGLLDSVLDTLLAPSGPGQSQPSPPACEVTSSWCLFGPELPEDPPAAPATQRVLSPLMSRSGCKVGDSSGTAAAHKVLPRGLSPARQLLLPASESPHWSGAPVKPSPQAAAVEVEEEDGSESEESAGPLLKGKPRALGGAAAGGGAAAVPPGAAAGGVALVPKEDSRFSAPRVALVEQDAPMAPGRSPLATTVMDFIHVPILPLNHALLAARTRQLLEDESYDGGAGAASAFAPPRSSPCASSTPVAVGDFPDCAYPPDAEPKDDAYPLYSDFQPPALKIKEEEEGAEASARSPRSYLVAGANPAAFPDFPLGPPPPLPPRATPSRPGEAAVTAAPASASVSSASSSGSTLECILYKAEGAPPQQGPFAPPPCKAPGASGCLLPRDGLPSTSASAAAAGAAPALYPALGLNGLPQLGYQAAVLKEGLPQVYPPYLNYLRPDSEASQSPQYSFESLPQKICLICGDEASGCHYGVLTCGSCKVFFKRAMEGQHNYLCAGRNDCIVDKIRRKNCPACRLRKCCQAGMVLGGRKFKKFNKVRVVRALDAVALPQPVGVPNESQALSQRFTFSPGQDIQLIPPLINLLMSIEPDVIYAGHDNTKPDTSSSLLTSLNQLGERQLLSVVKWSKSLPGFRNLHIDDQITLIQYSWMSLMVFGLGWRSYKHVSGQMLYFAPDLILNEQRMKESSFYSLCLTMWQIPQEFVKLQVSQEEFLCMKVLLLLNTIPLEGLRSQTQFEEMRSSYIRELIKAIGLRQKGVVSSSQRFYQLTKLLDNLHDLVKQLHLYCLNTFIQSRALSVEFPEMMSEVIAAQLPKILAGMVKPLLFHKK
smiles,measurement,setting,value
CN(C)c1ccc(C(=C2C=CC(=[N+](C)C)C=C2)c2ccccc2)cc1,outcome,[1],inactive
COP(=O)(OC)Oc1ccc([N+](=O)[O-])cc1,outcome,[2],inactive
same,outcome,[3],inactive
same,outcome,[4],inactive
same,outcome,[5],inactive
same,outcome,[6],inactive
same,outcome,[7],inactive
same,outcome,[8],inactive
same,outcome,[9],inactive
CC(=O)[O][Pb]([c]1ccccc1)([c]1ccccc1)[c]1ccccc1,outcome,[2],inactive
same,AC50,[10],458 nM (active)
same,AC50,[11],23.3 µM (active)
same,AC50,[4],4.03 µM (active)
same,AC50,[5],38.7 µM (active)
same,AC50,[12],655 nM (active)
same,AC50,[6],32.7 µM (active)
same,AC50,[7],1.32 µM (active)
same,AC50,[8],32.5 µM (active)
COP(=S)(NC(C)C)Oc1ccc(C)cc1[N+](=O)[O-] (stereo unspecified),AC50,[2],9.3 µM (active)
same,AC50,PGR (gene 5241),20.3 µM (active)
same,outcome,[13],inactive
same,outcome,[14],inactive
same,outcome,[15],inactive
[Cl][Sc]([Cl])[Cl],outcome,[1],inactive
Cc1cc(CCC(=O)OCCOCCOCCOC(=O)CCc2cc(C)c(O)c(C(C)(C)C)c2)cc(C(C)(C)C)c1O,outcome,[1],inactive
O=C1C[C@@H]2OCC=C3CN4CC[C@]56c7ccccc7N1[C@H]5[C@H]2[C@H]3C[C@H]46 (tested in a mixture with another compound),outcome,[10],inactive
same,outcome,[11],inactive
same,AC50,[4],41.2 µM (active)
same,outcome,[4],inactive
same,AC50,[5],36.6 µM (active)
same,outcome,[5],inactive
same,outcome,[12],inactive
same,outcome,[6],inactive
same,outcome,[7],inactive
same,outcome,[8],inactive
Oc1cc[c]([Hg][Cl])cc1,AC50,[10],20.9 µM (active) and 10.7 µM (active)
same,AC50,[11],13.9 µM (active)
same,outcome,[11],inactive
same,AC50,[4],41.6 µM (active) and 18.9 µM (active)
same,AC50,[5],30.1 µM (active) and 35.2 µM (active)
same,AC50,[12],20.4 µM (active) and 9.85 µM (active)
same,AC50,[6],39.2 µM (active) and 17.4 µM (active)
same,AC50,[7],25.3 µM (active) and 10.5 µM (active)
same,AC50,[8],41 µM (active) and 19.2 µM (active)
CCOC(=S)S,outcome,[10],inactive
same,outcome,[11],inactive
same,outcome,[4],inactive
same,AC50,[5],86.6 µM (active)
same,outcome,[5],inactive
same,outcome,[12],inactive
same,outcome,[6],inactive
same,outcome,[7],inactive
same,outcome,[8],inactive
COc1ccc(OC)c(N=Nc2c(O)ccc3ccccc23)c1,AC50,[1],0.107 µM (active)
C#CCN1CC(=O)N(COC(=O)C2C(C=C(C)C)C2(C)C)C1=O (stereo unspecified),outcome,[10],inactive
same,outcome,[11],inactive
same,outcome,[4],inactive
same,outcome,[5],inactive
same,outcome,[12],inactive
CCCCON=O,outcome,[10],inactive
same,outcome,[11],inactive
